Source: PubChem
USP1 inh – Inhibitors of USP1/UAF1: Primary Screen. Ubiquitin carboxyl-terminal hydrolase 1 (Homo sapiens), O94782. recombinant USP1/UAF1, Ub-Rhodamine cleavage fluorescence. Potency, µM (top dose mostly 57.1 µM), without a hit: top-dose activity change, negative = inhibition, hits mostly inhibitors. actives 0.23% (n = 390,000). AID 743255, 2014; further: on the % scale 0 is the no-effect control and ±100 the full control effect; nearly all actives have a fitted effect of over 60% in size
Target sequence (O94782 whole entry, looked up): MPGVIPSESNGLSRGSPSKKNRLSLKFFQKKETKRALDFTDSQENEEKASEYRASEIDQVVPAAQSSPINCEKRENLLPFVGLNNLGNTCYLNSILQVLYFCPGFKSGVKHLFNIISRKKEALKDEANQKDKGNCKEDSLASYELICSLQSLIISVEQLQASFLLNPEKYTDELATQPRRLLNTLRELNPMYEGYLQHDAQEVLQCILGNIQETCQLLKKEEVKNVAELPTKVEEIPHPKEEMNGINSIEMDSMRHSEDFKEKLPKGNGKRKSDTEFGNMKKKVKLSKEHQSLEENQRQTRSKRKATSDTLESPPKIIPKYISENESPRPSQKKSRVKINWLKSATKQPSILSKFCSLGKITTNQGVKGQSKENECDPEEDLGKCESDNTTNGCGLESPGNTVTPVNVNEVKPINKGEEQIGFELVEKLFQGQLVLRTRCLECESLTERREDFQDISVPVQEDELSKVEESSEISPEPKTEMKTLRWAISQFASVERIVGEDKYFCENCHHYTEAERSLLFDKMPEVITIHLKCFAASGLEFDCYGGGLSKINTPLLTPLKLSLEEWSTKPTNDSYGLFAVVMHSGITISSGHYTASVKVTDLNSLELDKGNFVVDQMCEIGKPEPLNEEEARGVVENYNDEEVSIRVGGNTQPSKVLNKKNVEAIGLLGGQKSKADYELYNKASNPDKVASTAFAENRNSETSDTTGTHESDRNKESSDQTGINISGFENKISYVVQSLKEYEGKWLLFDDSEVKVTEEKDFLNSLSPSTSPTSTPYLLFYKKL
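USP1/UAF1 complex (1 nM) preincubated 15 min at room temperature with compound, then Ub-Rho substrate (150 nM final) added. Kinetic fluorescence at 480/540 nm over 6 reads at 60 s intervals; 50 mM HEPES pH 7.8, 0.5 mM EDTA, 0.1 mg/ml BSA, 1 mM TCEP, 0.01% Tween-20.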
ALOX12 inh – Primary qHTS assay for inhibitors of human arachidonate 12S-lipoxygenase (ALOX12): Round 2; Polyunsaturated fatty acid lipoxygenase ALOX12 (Homo sapiens), P18054; purified 12hLO, xylenol orange hydroperoxide absorbance; Potency, µM (highest dose often 108 µM), for inactives: at the highest dose activity change, negative = inhibition, most hits filed as inhibitors; actives 1.1% (n = 580,000); AID 1671190, 2021; further: on the % scale 0 is the no-effect control and ±100 the full control effect
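Hydroperoxide product was detected by ferrous iron/xylenol orange as the 573 to 405 nm absorbance ratio. Arachidonic acid at 40 uM (final) was turned over for 30 min at room temperature by 150 nM human 12hLO, pH 7.0 Hepes buffer, after 15 min compound preincubation.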
EPAC1 ag – qHTS for Agonist of cAMP-regulated guanine nucleotide exchange factor 3 (EPAC1): primary screen | actives 0.073% (n = 360,000) | Potency, µM (series often up to 154 µM), inactives show at the highest dose activation, most hits filed as activators | EPAC1 agonist qHTS, biochemical assay; response scale: 100% = response to 6.5 mM cAMP | Rap guanine nucleotide exchange factor 3 (Homo sapiens), O95398; further: nearly all actives have a fitted effect of over 60% in size
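Multi-concentration qHTS readout: loss of Rap1B-bound BODIPY-GDP fluorescence driven by 100 nM EPAC1 with excess GDP (50 uM), monitored kinetically at room temperature; agonist response expressed relative to 6.5 mM cAMP.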
EPAC1 antag – qHTS for Antagonist of cAMP-regulated guanine nucleotide exchange factor 3 (EPAC1): primary screen; Rap guanine nucleotide exchange factor 3 (Homo sapiens), O95398; EPAC1 GEF assay, Rap1b-BODIPY-GDP exchange fluorescence; Potency, µM (titrated, usually from 115 µM), for inactives: at the top dose activity change, negative = inhibition, actives largely listed as inhibitors; actives 0.14% (n = 360,000); AID 720709, 2013;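 further: plate controls were vehicle for no effect and positive control for full effect; nearly all actives have a fitted effect of over 50% in size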
EPAC2 antag – qHTS for Antagonist of cAMP-regulated guanine nucleotide exchange factor 2 (EPAC2): primary screen. Rap guanine nucleotide exchange factor 4 (Homo sapiens), Q8WZA2. EPAC2 GEF exchange of Rap1B-BODIPY-GDP, fluorescence. Potency, µM (highest dose often 114 µM), inactives show top-dose activity, negative = inhibition, hits mostly inhibitors. actives 0.18% (n = 360,000). AID 720708, 2013; further: on the % scale 0 is the no-effect control and ±100 the full control effect; nearly all actives have a fitted effect of over 45% in size
EPAC2 agonist – qHTS for Agonist of cAMP-regulated guanine nucleotide exchange factor 4 (EPAC2): primary screen | Rap guanine nucleotide exchange factor 4 (Homo sapiens), Q8WZA2 | EPAC2 activation, biochemical qHTS; response scale: 100% = 6.5 mM cAMP response | Potency, µM (doses to about 154 µM), without a hit: at the highest dose activation, most hits filed as activators | actives 0.079% (n = 360,000); further: nearly all actives have a fitted effect of over 50% in size
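Compounds were titrated in qHTS against a Rap1B-BODIPY-GDP (250 nM) complex with EPAC2 (100 nM) and GDP (50 uM). BODIPY-GDP release tracked at 480/540 nm over 30 min at room temperature, normalized to 6.5 mM cAMP.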
* = called active by the depositor; i = inactive; ? = inconclusive; . = no result given; [ ] = remark or other dose. An excerpt weighted towards active compounds, which were near 1.3% of everything screened. The call rests on the fitted dose curve; in most records, active means well fitted curve in the direction sought with a large enough effect; inconclusive means small, poorly fitted or top-dose-only effect, or another doubt; inactive means no such curve, though single readings can be large; an effect the other way counts as inactive or inconclusive. Potency means the concentration at half of the fitted maximal effect.

SMILES | USP1 inh | ALOX12 inh | EPAC1 ag | EPAC1 antag | EPAC2 antag | EPAC2 agonist
CC(=O)Nc1ccc(C=NNc2ccc(S(=O)(=O)Nc3ccccc3C(=O)O)cc2[N+](=O)[O-])cc1 | -14.3% | ? | 1.1% | 79.4µM* | 50.1µM* | 3.7%
O=S(=O)(c1ccc(Cl)cc1)c1ccc(-c2ccc(S(=O)(=O)c3ccc(Cl)cc3)cc2)cc1 | . | 11.2µM* | . | . | . | .
O=C(Nc1cc(F)ccc1F)C12CC3CC(CC(Cl)(C3)C1)C2 | . | 6.5% | . | . | . | .
COc1cccc(/C=N/NC(=O)NC23CC4CC(CC(C4)C2)C3)c1O | -11.3% | . | -2.2% | -12.3% | 0.2% | 5.1%
CC(O)c1ccccc1[N+](=O)[O-] (centres undefined) | . | 28.2% | . | . | . | .
CCc1ccc2oc(=O)cc(-c3oc4ccccc4c3NC(=O)C3CC3)c2c1 | . | 7.94µM* | . | . | . | .
O=C(Nc1cc(S(=O)(=O)N2CCOCC2)ccc1N1CCCC1)c1ccc2c(c1)S(=O)(=O)c1ccccc1C2=O | ? | 14.1µM* | 10.5% | 2.6% | 2.4% | 18.9%
NNc1nc2sc3c(c2c(=O)[nH]1)CCc1ccccc1-3 | -8.2% | 35.5µM* | -2.8% | -7.5% | -2.2% | -3.2%
O=C(Nc1cc(S(=O)(=O)N2CCOCC2)ccc1N1CCCCC1)c1ccccc1 | -12.8% | 417.3% | 12.7% | -4.6% | -2.7% | 9.8%
O=C1S/C(=C/c2ccc(N3CCOCC3)o2)C(=O)N1Cc1ccc(F)cc1 | 14.1µM* | 10µM* | 3.5% | 0.8% | 11.4% | ?
CC1CCN(c2ccccc2NC(=S)NC(=O)c2cccs2)CC1 | -14.8% | 31.6µM* | 11.5% | -11.0% | -11.5% | 14.6%
CN1CCN(C2=CC3=CC(=C(C#N)C#N)CCC3CC2)CC1 (centres undefined) | i[2.29 µM] | . | 28.2µM* | i | 212.7% | 100µM*
CC(/C=N/n1c(-c2ccncc2)n[nH]c1=S)=C\c1ccco1 | 1.3% | 7.08µM* | 9.7% | -8.5% | 0.0% | 3.6%
CC(=O)N1CCc2cc(NC(=O)CNc3ccccc3OC(F)F)ccc21 | . | 0.3% | . | . | . | .
COc1cc2c(cc1OC)CN(C(=O)/C=C/c1ccccc1[N+](=O)[O-])CC2 | -23.5% | ? | 0.6% | -6.3% | 0.6% | 6.8%
COc1cc(C2CC(=O)N3CN(Cc4ccco4)CSC3=C2C#N)ccc1OCc1ccccc1 (centres undefined) | ? | 25.1µM* | 5.0% | -9.7% | -8.4% | 4.0%
CCOc1ccc(NC(=O)c2nc3ccccc3nc2N2CCCCC2)cc1 | . | 13.0% | . | . | . | .
CCOc1cc(/C=N/Nc2ccc(S(=O)(=O)Nc3ccccc3C(=O)O)cc2[N+](=O)[O-])cc(Cl)c1O | ? | 35.5µM* | -2.6% | 50.1µM* | 4.4% | 3.5%
CCCCN(CCCC)Cc1cc(=O)oc2cc(C)c(O)cc12 | . | 39.8µM* | . | . | . | .
O=C(O)CCc1ccc(-c2ccc(Br)cc2)n1-c1ccc(O)cc1 | -5.9% | -27.2% | -1.4% | -16.1% | 50.1µM* | -8.1%
COc1ccc(N=C2NC(=O)/C(=C/c3ccco3)S2)cc1 | -17.1% | ? | 9.6% | -0.3% | 7.5% | 6.6%
CC/C(C)=N\N=C\c1c(O)n(CC)c2cc(C3=NNC(=O)CC3)ccc12 | -3.2% | . | 7.3% | -5.7% | -4.6% | 2.9%
C/C(=C\C=C\c1ccco1)C(=O)c1ccc(Br)cc1 | . | 2µM* | . | . | . | .
O=C1C=C(c2ccccc2)C(c2ccccc2)C1 (centres undefined) | -7.9% | 15.6% | 13.6% | -2.2% | 35.5µM* | 5.3%
O=C(Nc1ccc(N2CCN(CCOc3ccc(Cl)cc3)CC2)c(C(=O)O)c1)c1ccc(F)cc1 | -3.5% | 44.7µM* | . | . | . | .
SMILES | USP1 inh | ALOX12 inh | EPAC1 ag | EPAC1 antag | EPAC2 antag | EPAC2 agonist
COc1ccc(C2CC(=O)C(CS(=O)(=O)c3ccccc3)C(=O)C2)cc1 (centres undefined) | -10.4% | -20.4% | -8.6% | 8.2% | -7.9% | -6.4%
Cn1cc(CC(=O)NCc2ccc(C(N)=O)cc2)c2ccccc21 | . | 1.4% | . | . | . | .
C/C(=N\Nc1cccc(C(F)(F)F)c1)c1ccc(O)cc1 | -13.3% | 35.5µM* | 5.1% | 16.5% | -5.8% | 0.5%
CCOC(=O)c1c2c(n(Cc3ccccc3)c1C)C(=O)C(=O)c1ccccc1-2 | 2.51µM* | -18.2% | 1.8% | -18.1% | -0.8% | -0.5%
O=S(=O)(c1ccc2ccccc2c1)N(Cc1ccco1)Cc1cccs1 | . | 50.1µM* | . | . | . | .
O=C(NCC1CCOc2ccccc2C1)c1cn(CCN2CCNCC2)nn1 (centres undefined) | . | -17.9% | . | . | . | .
C=CCN1C(=O)/C(=C\C=C2\N(C)c3ccccc3C2(C)C)SC1=S | ? | -4.6% | 6.1% | 10.2% | 204.4% | 19.8%
O=C(Nc1nnc(C2=COCCO2)o1)c1ccc(Cl)cc1 | -7.7% | 39.8µM* | 0.5% | 12.8% | 4.1% | -9.2%
Cc1cc(C(=O)OCC(=O)NC2CCCCC2C)c2ccccc2n1 (centres undefined) | -21.8% | -1.1% | -3.1% | 6.2% | 11.1% | -0.9%
COc1ccc(CN2CCN(C(C)=O)CC2)cc1OC1CCN(C(=O)c2ccc3ccccc3n2)CC1 | . | 28.2µM* | . | . | . | .
N#Cc1cc(C(=O)c2ccccc2OCC(=O)Nc2ccc(N3CCCCC3)cc2)cn(C2CC2)c1=O | . | -38.8% | . | . | . | .
COc1ccc(-c2noc(CC3CCN(C(=O)c4cc(F)ccc4Cl)CC3)n2)cc1 | . | 27.5% | . | . | . | .
Cc1ccccc1C(=O)Nc1ccc2nc(N3CCN(C4CCCCC4)CC3)cc(C(=O)O)c2c1 | . | 6.31µM* | . | . | . | .
C[N+](C)(C)CCN(Cc1ccc(Cl)cc1)c1ccccn1 | 0.4% | 15.8µM* | 5.5% | -3.5% | -4.4% | 4.9%
COc1ccccc1CNCc1cc(OC)c(OC)c(OC)c1 | -13.1% | -44.3% | -1.6% | 2.2% | 4.1% | 7.8%
CC1CN(S(=O)(=O)c2cccc(C(=O)Nc3ccccc3N3CCOCC3)c2)CC(C)O1 (centres undefined) | -11.0% | 1.9% | 25.1µM* | -18.6% | 10.7% | 1.8%
CC1=C(C(=O)Nc2ccccc2)C(c2ccc(Cl)cc2)n2c(s/c(=C/c3cccc(OCC(=O)O)c3)c2=O)=N1 (centres undefined) | -17.9% | 44.7µM* | ? | ? | -11.2% | -0.6%
CCCc1nc2ccccc2c(C(=O)OCC(=O)NC2CCCC2)c1CC | . | -16.0% | . | . | . | .
